The entries come from a sample that favours hits as a whole.
VP16 counter: Gal4-VP16 reporter inhibition counter-screen | Drosophila S2 Gal4-VP16 UAS-luciferase, luminescence, 20 h | Potency, µM (titrated, usually from 53.6 µM), without a hit: at the top dose activity, negative = inhibition, most hits filed as inhibitors | 310,000 tested, 3.5% active;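 also: Gal4-VP16 expression switched on by copper sulfate through the metallothionein promoter; potency is read from the fitted curve at half-maximal effect; % is scaled to controls: 0 for no effect and ±100 for the full control effect; nearly all actives have a fitted effect of over 50% in size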
RORgamma inh: ROR gamma (mouse) transcription inhibition; P51450; Drosophila S2 Gal4-RORgamma UAS-luciferase reporter, 20 h; Potency, µM (doses to about 53.6 µM), for inactives: top-dose activity change, negative = inhibition, actives largely listed as inhibitors; 310,000 tested, 5.4% active; AID 2551; also: potency is read from the fitted curve at half-maximal effect; % is scaled to controls: 0 for no effect and ±100 for the full control effect; nearly all actives have a fitted effect of over 60% in size
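A Gal4/UAS one-hybrid system in insect cells: metallothionein-promoter Gal4–ROR gamma fusion plus Photinus luciferase reporter. Copper sulfate 700 uM final, 20 hr ambient incubation, luminescent detection after 10 min with reagent.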
Integrin act MD: integrin-mediated muscular dystrophy alleviation activation. 350,000 tested, 0.064% active. AID 624291. alpha7betagal myoblasts, beta-gal FDG fluorescence, 48 h. Potency, µM (titrated, usually from 38.3 µM), inactives show at the top dose activation, usual class: activators;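 also: potency is read from the fitted curve at half-maximal effect; 100% = response of the positive control SU9516; nearly all actives have a fitted effect of over 60% in size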
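Alpha7betagal+/- myoblasts (passage 13) were plated 16-24 hr, then exposed to compounds (1:260 dilution of DMSO stock) for 48 hours at 37C. After MPER lysis, β-galactosidase reporter activity was read as FDG fluorescence (ex 480/em 540) after 30 minutes.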
Giardia kill: kills Giardia lamblia; AID 540267; Giardia lamblia trophozoite viability; 340,000 tested, 0.15% active; activity change, % at 7.66 µM, hits read low; in the data active = activity change below about -80%; inconclusive = between about -30% and that limit;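 also: parasites exposed to compound for two days anaerobically before the ATP read; % is scaled to controls: 0 for no effect and ±100 for the full control effect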
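Giardia trophozoites, 100 cells per well, were exposed to compounds for 48 hrs at 37 deg C under anaerobic conditions; viability was then read as ATP content by bioluminescence after 15-30 min at room temperature.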
ERG Ets-DNA blk: blocks human ERG Ets domain binding to DNA; P11308; 370,000 tested, 0.028% active; AID 624246; fluorescence polarization, His-ERG Ets domain / labelled DNA; Potency, µM (top dose mostly 76.9 µM), for inactives: top-dose FP activity, negative = inhibition, most hits filed as inhibitors; active = well fitted inhibition curve with a large enough effect in the polarisation, with a control signal flat; inconclusive = small, poorly fitted or top-dose-only effect, or effect the other way, or a change in a side signal; inactive = no such curve, though single readings can be large or run the other way; the % refers to the polarisation;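 also: polarization taken with two DNA probes labelled with fluorescein and Texas red; potency is read from the fitted curve at half-maximal effect; % of control where 0% means no effect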
Target sequence (P11308 whole entry, looked up, the tested form may be a part): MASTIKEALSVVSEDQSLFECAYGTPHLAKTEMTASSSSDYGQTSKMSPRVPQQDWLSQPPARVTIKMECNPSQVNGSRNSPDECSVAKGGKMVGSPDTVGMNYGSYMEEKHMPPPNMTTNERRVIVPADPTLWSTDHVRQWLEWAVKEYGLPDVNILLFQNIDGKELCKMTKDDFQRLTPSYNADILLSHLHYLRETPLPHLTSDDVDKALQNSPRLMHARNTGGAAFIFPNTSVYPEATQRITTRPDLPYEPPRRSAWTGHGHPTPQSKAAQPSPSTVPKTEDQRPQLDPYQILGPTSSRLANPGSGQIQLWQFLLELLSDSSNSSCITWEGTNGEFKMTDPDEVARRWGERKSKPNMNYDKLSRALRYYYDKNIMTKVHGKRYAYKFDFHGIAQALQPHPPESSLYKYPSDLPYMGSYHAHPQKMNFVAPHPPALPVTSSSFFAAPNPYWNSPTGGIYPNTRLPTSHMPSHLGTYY
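His-tagged ERG Ets domain (1 uM in the protein solution; 300mM KCl, 50mM Tris-HCl, 1mM EDTA, 1mM DTT, pH 7.5) received compound, then a probe mix of 5 nM fluorescein-DNA and 100nM Texas-615-DNA. Fluorescence polarization was read for both dyes.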
* hit, by the source's call; ? = inconclusive; / = no result given; [ ] = another dose, or the depositor's remark. Unless noted, calls follow the shape of the dose curve; as a rule, active = well fitted curve in the direction sought with a large enough effect; inconclusive = small, poorly fitted or top-dose-only effect, or another doubt; inactive = no such curve, though single readings can be large; an effect the other way counts as inactive or inconclusive.

SMILES | VP16 counter | RORgamma inh | Integrin act MD | Giardia kill | ERG Ets-DNA blk
Cn1c(NC(=O)c2cccs2)cc(=O)n(C)c1=O | 0% | 8% | 12% | 24 | -2%
Oc1ccccc1C=Nc1cccc2ccccc12 | -2% | -13% | 0% | -6 | 3%
COc1ccc(C=NNC(=S)NN=Cc2ccc(OC)c(OC)c2)cc1OC | / | / | -23% | 0 | 8%
CCCCCCOC(=O)C(C#N)c1nc2ccccc2nc1N1CCN(CC)CC1 (centres undefined) | ? | 10µM* | -11% | -1 | 0%
CCOC(=O)c1csc(Nc2nc3ccc(F)cc3s2)n1 | ? | 7.9µM* | -65% | -4 | 3%
O=S(=O)(N1CCN(c2nc(-c3cccs3)nc3ccccc23)CC1)C(F)(F)F | / | / | / | 17 | /
CNC(=S)N/N=C(\C)c1ccc2c(c1)OCO2 | ? | 7.1µM* | 1% | 22 | -2%
Cc1ccc(-n2nc(C)cc2Nc2ncc(Cl)cc2Cl)cc1 | ? | -35% | 31% | 13 | -2%
Cc1cs/c(=N/C(=S)Nc2ccccc2)n1C | 10µM* | 1.6µM* | -9% | ? | /
COc1ccc(N2CCN(Cc3nc4ccccc4n3C)CC2)cc1 | 2% | 13µM* | -28% | 11 | 5%
CO[C@H]1COC(=O)CCC[C@H](C)[C@@H](OC)COC(=O)C/C=C\[C@@H]1C | -3%[10 µM] | 2%[10 µM] | / | / | /
CCOC(=O)c1sc(N/N=C/c2cccc(C)c2)nc1C | ? | 7.9µM* | -6% | -24 | 3%
NS(=O)(=O)c1cccc(NC(=O)COC(=O)CCN2C(=O)c3ccccc3C2=O)c1 | / | / | 0% | -9 | 16%
Cc1nc(NC(=O)/C=C/c2ccccc2)sc1C(=O)Nc1ccccc1Cl | ? | 16µM* | 7% | -3 | -6%
CCCCCC(=O)NN1C(=S)N(c2ccc(OC)cc2)C(=O)C1CC(=O)Nc1ccccc1 (centres undefined) | -8% | -21% | 23% | 3 | -4%
Cc1cc(NC2CCCC2)n2nc(C)c(-c3ccccc3)c2n1 | 5% | -44% | 3% | -24 | 12%
C/C(=N\Nc1ccccc1)c1cc2ccccc2oc1=O | ? | -30% | 16% | -4 | -3%
COc1cc(C(=O)N(Cc2ccccc2)c2cccc(C)c2)ccc1OCC(=O)N1CCOCC1 | / | / | -3% | / | /
Cc1ccc(CNC(=O)Cn2c(=O)cc(C(F)(F)F)c3c(C)nn(C)c32)cc1 | / | / | / | / | 3%
COc1ccccc1N1CCN(C2=NS(=O)(=O)c3ccccc32)CC1 | -1% | -6% | 6% | -8 | 0%
CCc1cc[n+](C2=C([O-])c3ccccc3C(=O)/C2=N\S(=O)(=O)c2cccs2)cc1 | 16µM* | 3.5µM* | 0% | -22 | 10%
C=CCn1c(SCC(=O)Nc2ccc(-c3nc4ccc(C)cc4s3)cc2)nnc1-c1ccccc1 | 13µM* | 14µM* | 18% | 0 | /
S=C(NCCNCc1ccccc1)NC1CCCCC1 | ? | 4µM* | / | / | /
Oc1ccc(C[C@H]2CNC(=S)N2CC2CCCN2C[C@H](Cc2ccccc2)N2C[C@H](Cc3ccc(O)cc3)N(CC3CCCCCC3)C2=S)cc1 (some centres undefined) | / | / | -41% | -5 | 10%
CC(C)CC1=NN(C(=O)c2cccnc2)C(O)(C(F)(F)F)C1 (centres undefined) | 13µM* | 11µM* | -5% | 10 | 11%
SMILES | VP16 counter | RORgamma inh | Integrin act MD | Giardia kill | ERG Ets-DNA blk
O=C(NC(=S)Nc1nc(-c2ccccc2)cs1)c1cccnc1 | -13% | 4µM* | 15% | -5 | 9%
CCCn1c(C)cs/c1=N\C(=S)Nc1ccccc1 | 5.6µM* | 4µM* | -29% | 26 | 12%
O=C(CCS(=O)(=O)c1ccc(F)cc1)Nc1nnc(-c2ccc(F)cc2)o1 | / | / | -14% | -13 | 2%
COc1ccc(C)cc1S(=O)(=O)NNc1nc(C)cc(C)n1 | / | / | -9% | 7 | 1%
O=C(NCc1ccccc1)C1CCN(S(=O)(=O)Cc2ccccc2)CC1 | / | / | / | / | 5%
O=C(NCc1ccccn1)c1nc(-c2ccc(C(F)(F)F)cc2)no1 | -13% | 11% | 43% | 29 | -9%
Cc1cc(NC(=O)COC(=O)C2CCN(S(=O)(=O)c3c(Cl)cccc3Cl)CC2)no1 | -5% | 5µM* | -4% | 6 | -13%
O=C1CN(C(=S)NC(=O)c2ccc(-c3ccccc3)cc2)CCN1 | 10µM* | 1.8µM* | -10% | -26 | -5%
COc1ccc(C(=O)O/N=C(\N)Cc2ccc(Cl)cc2)cc1OC | 16µM* | ? | -1% | -1 | -1%
O=C1NC(=S)N/C1=C/c1cccnc1 | -13% | 13µM* | 11% | 18 | 0%
Cc1ccc(CNC(=O)CSc2ncc3c(n2)-c2ccc(Cl)cc2N(Cc2ccccc2)S3(=O)=O)cc1 | / | / | / | / | -1%
CC1CCc2c(sc3nc(C(C)(C)C)nc(N4CCN(C(=O)CCl)CC4)c23)C1 (centres undefined) | 13µM* | 13µM* | -57% | 14 | -3%
CCC(C)C1NC(=S)N(C2CCCCC2)C1=O (centres undefined) | 11µM* | 6.3µM* | 23% | -11 | -17%
COc1ccc(C(=S)NC2CCCCC2)cc1 | 8% | -30% | 13% | ? | -9%
O=C(CCn1cnc2ccccc21)N/N=C/c1ccc(O)cc1 | -14% | -10% | -22% | 1 | -5%
COc1cc(Cl)cc(/C=N\NC(=O)c2ccc3c(c2)OCO3)c1O | / | / | -42% | / | /
COCCNC(=S)N/N=C/c1c2ccccc2cc2ccccc12 | ? | 7.1µM* | 43% | 6 | -6%
Cc1cc2c(NC(=O)Nc3ccccc3)cccc2nn1 | -6% | -5% | 7% | 8 | -1%
Cc1ccc(C)c(/C=N/NC(=S)NC(C)C)c1 | 3.2µM* | 2.2µM* | -25% | -23 | 1%
CC(CC(=O)N1CCN(c2cccc(Cl)c2)CC1)S(=O)(=O)c1ccc2c(c1)NC(=O)CO2 (centres undefined) | 14µM* | -41% | -42% | -15 | -6%
C[C@]12CC[C@@H]3c4ccc(O)cc4CC[C@H]3[C@@H]1C[C@H](O)C2O (some centres undefined) | 3% | 9%[10 µM] | / | / | /
O=S(=O)(Nc1ncccn1)c1cc(Cl)ccc1Cl | 1% | -19% | 12% | 23 | -8%
ONC(=Nc1cccc(C(F)(F)F)c1)c1cccnc1 | 0% | -3% | 0% | 74 | -5%
O=C(CNCC1(N2CCOCC2)CCCCC1)Nc1ccc(Cl)cc1 | 7% | 8% | 7% | 10 | -7%
CCOc1ccccc1NC(=O)C1CCN(S(=O)(=O)c2cc(Br)cc3c2N(C(C)=O)CC3)CC1 | / | / | / | / | 0%
Oc1ccc(Nc2nc3ccccc3nc2Nc2ccc(O)cc2)cc1 | ? | 16µM* | -42% | -2 | 7%

Source: PubChem BioAssay
